High-throughput results as filed in PubChem BioAssay.
Epigenetic reg: Quantitative High-Throughput Screen for Regulators of Epigenetic Control. AID 1865, 2009. 280,000 compounds, 0.2% hits. Potency, µM (series often up to 53.9 µM), for inactives: top-dose GFP activation, usual class: activators. murine LDR cells, GFP reporter derepression, 30 h; further: % of control where 0% means no effect; nearly all actives have a fitted effect of over 60% in size
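In this reporter-derepression format, murine cells bearing a silenced integrated CMV-GFP locus incubate with test compound (30 h, 37 C), then are washed and imaged; fluorescent objects of 20–120 um count as induced cells.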
Gal4-VP16 FLuc: VP16 counterscreen qHTS for inhibitors of ROR gamma transcriptional activity | Drosophila S2 Gal4-VP16 UAS-luciferase, luminescence, 20 h | AID 2546, 2010 | Potency, µM (highest dose often 53.6 µM), for the others: top-dose activity, negative = inhibition, usual class: inhibitors | 310,000 compounds, 3.5% hits;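 further: Gal4-VP16 expression switched on by copper sulfate through the metallothionein promoter; on the % scale 0 is the no-effect control and ±100 the full control effect; nearly all actives have a fitted effect of over 50% in size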
RORgamma inh: qHTS for inhibitors of ROR gamma transcriptional activity | Nuclear receptor ROR-gamma (Mus musculus), P51450 | Drosophila S2 Gal4-RORgamma UAS-luciferase reporter, 20 h | Potency, µM (doses to about 53.6 µM), for the others: at the top dose activity change, negative = inhibition, most hits filed as inhibitors | 310,000 compounds, 5.4% hits | AID 2551, 2010; further: on the % scale 0 is the no-effect control and ±100 the full control effect; nearly all actives have a fitted effect of over 60% in size
Target sequence (P51450 whole entry, looked up, the tested form may be a part): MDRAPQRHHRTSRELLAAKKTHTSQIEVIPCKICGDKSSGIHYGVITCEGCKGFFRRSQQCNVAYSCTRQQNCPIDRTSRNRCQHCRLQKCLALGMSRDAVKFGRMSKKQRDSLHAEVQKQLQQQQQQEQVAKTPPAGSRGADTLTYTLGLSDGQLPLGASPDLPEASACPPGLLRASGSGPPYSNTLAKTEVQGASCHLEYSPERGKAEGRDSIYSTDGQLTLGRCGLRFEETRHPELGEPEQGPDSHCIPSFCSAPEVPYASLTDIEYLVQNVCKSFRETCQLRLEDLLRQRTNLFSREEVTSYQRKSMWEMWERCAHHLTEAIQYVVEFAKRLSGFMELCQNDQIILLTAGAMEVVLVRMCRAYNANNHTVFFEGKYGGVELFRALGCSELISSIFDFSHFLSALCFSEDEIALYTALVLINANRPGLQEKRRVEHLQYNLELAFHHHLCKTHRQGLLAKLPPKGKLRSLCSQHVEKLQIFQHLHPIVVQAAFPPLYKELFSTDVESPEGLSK
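Schneider cells (Drosophila), stable Gal4 DBD–ROR gamma + UAS-luc; 1 hr cmpd preincubation; Cu2+ induction 700 uM final; 20 hr ambient; luminescence.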
Sfp PPTase inh: qHTS Assay for Inhibitors of Bacillus subtilis Sfp phosphopantetheinyl transferase (PPTase); 4'-phosphopantetheinyl transferase ffp (Bacillus subtilis), Q9F4F7; Biochemical Sfp PPTase activity, qHTS; Potency, µM, for inactives: largest response in the series, negative = inhibition, actives largely listed as inhibitors; 310,000 compounds, 3.5% hits;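 further: the enzyme is Sfp with the accession as filed and its product quenches rhodamine fluorescence; 0% = enzyme reaction without inhibitor and -100% = no enzyme wells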
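Sfp 15 nM + cpd, 15 min RT; start w/ rhodamine-CoA 5 uM, BHQ-2-YbbR 12.5 uM (final); 50 mM Hepes pH 7.6, 10 mM MgCl2, 0.01% NP-40, 0.01% BSA; read 525/598 nm at 0 and 30 min.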
ClpP mod: qHTS Assay for Activators of ClpP. ATP-dependent Clp protease proteolytic subunit (Bacillus subtilis (strain 168)), P80244. purified B. subtilis ClpP, FRET peptide cleavage, 20 min. Potency, µM (highest dose often 57.5 µM), inactives show top-dose activity change, negative = active. 340,000 compounds, 1.9% hits. AID 651965, 2013; active means well fitted falling curve with a large enough effect; inconclusive means small, poorly fitted or top-dose-only effect; inactive means no such curve, though single readings can be large or run the other way; further: the source files actives as falling curves though it sought activators and does not explain the sign; nearly all actives have a fitted effect of over 65% in size
Target sequence (P80244 whole entry, looked up): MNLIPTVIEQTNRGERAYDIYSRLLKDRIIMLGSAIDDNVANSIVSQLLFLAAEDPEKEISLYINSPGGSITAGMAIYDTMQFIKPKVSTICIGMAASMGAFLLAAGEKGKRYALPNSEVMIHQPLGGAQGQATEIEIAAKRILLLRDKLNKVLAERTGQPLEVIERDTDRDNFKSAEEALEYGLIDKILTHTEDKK
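ClpP 10 microg/mL final, pH 8 Tris/KCl buffer with BSA, glycerol, Tween-20; compound pinned in; FRET-FV substrate; RT 20 min; Ex320/Em430; ΔFRET vs ADEP 5.8 microM, DMSO, no enzyme.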
PINK1 expr mod: A Quantitative High throughput Screen to Identify Chemical Modulators of PINK1 Expression | PINK1 immunofluorescence, high-content cytometry, 24 h | Potency, µM (titrated, usually from 76.6 µM), without a hit: at the top dose activation (PINK1 increase), actives largely listed as activators | 410,000 compounds, 0.2% hits; active means well fitted activation curve with a large enough effect; inconclusive means small, poorly fitted or top-dose-only effect; cell line not stated here; further: % of control where 0% means no effect; nearly all actives have a fitted effect of over 65% in size
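Stable cell line treated 24 h with compounds at 5 concentrations (CCCP controls), then fixed and immunostained for PINK1 plus nuclear and cell stains; PINK1 immunofluorescence quantified by laser-scanning microplate cytometry.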
* marks the source's active call; other numbers are inactive results; [ ] = dose if it differs, or a comment. In the library only some 8.1% were active in any assay of this set; here they are far more common. Unless noted, the call rests on the fitted dose curve; in most records, active means well fitted curve in the direction sought with a large enough effect; inconclusive means small, poorly fitted or top-dose-only effect, or another doubt; inactive means no such curve, though single readings can be large; an effect the other way counts as inactive or inconclusive. Potency means the concentration at half of the fitted maximal effect.

How did Cc1cccc(C(=O)NC(=S)NNC(=O)c2ccc(Cl)cc2)c1 do in these assays?
Epigenetic reg: -1%; Gal4-VP16 FLuc: inconclusive; RORgamma inh: 10µM*; Sfp PPTase inh: -2%; ClpP mod: -4%; PINK1 expr mod: 2%

How did Cc1ccc(OCc2n[nH]c(=S)n2C2CCCCC2)cc1 do in these assays?
Epigenetic reg: 1%; Gal4-VP16 FLuc: 3.5µM*; RORgamma inh: 1.4µM*; Sfp PPTase inh: 9%; ClpP mod: 0%; PINK1 expr mod: 4%[38.3 µM]

How did O=C(CCCCCNC(=O)c1ccccc1)N/N=C/c1ccco1 do in these assays?
Epigenetic reg: 0%; Gal4-VP16 FLuc: -6%; RORgamma inh: 13%; Sfp PPTase inh: 0%; PINK1 expr mod: 0%

Results for COc1cccc(-c2cn3c(n2)sc2cc(C(=O)NCCc4ccccc4)ccc23)c1 ?
Epigenetic reg: 0%; ClpP mod: 4%; PINK1 expr mod: 4%

Results for CC(C)(C)c1cc(Cl)c(O)c(NC(=S)NC(=O)c2cccnc2)c1 ?
Epigenetic reg: 0%; Gal4-VP16 FLuc: 0.89µM*; RORgamma inh: 0.16µM*; Sfp PPTase inh: -24%; ClpP mod: 1%; PINK1 expr mod: 12%

Results for COc1ccc(C2C=C(c3ccc(Br)s3)Nc3ncnn32)cc1OC (stereo unspecified) ?
Epigenetic reg: -2%; Gal4-VP16 FLuc: -2%[0.365 µM]; RORgamma inh: -112%; Sfp PPTase inh: 56µM*

Results for c1ccc(-c2c(-c3ccccc3)n(Cc3ccco3)c3ncnc(NCCCn4ccnc4)c23)cc1 ?
Epigenetic reg: 10%; Gal4-VP16 FLuc: 16µM*; RORgamma inh: -29%; Sfp PPTase inh: 63µM*; ClpP mod: 25µM*; PINK1 expr mod: -2%

Results for N/C(=N\NC(=O)c1cccs1)c1cc2ccccc2oc1=O ?
Epigenetic reg: 1%; Gal4-VP16 FLuc: 7.1µM*; RORgamma inh: 7.1µM*; Sfp PPTase inh: -12%; ClpP mod: -2%; PINK1 expr mod: 3%

How did Clc1cc(Cl)c(OCC#CI)cc1Cl do in these assays?
Gal4-VP16 FLuc: 5.6µM*; RORgamma inh: 7.1µM*; Sfp PPTase inh: 79µM*

Results for CCOc1cc(-c2ccc3c(c2)OCO3)cc(=O)c2c(C)oc(C)c12 ?
Epigenetic reg: 0%; Gal4-VP16 FLuc: 1%; RORgamma inh: 16%; Sfp PPTase inh: 32µM*

What do the screens show for `Cc1c(Cl)cccc1NC(=O)NC1CCCCC1`?
Epigenetic reg: -1%; Gal4-VP16 FLuc: 29%; RORgamma inh: 8%; Sfp PPTase inh: 11%; ClpP mod: 0%; PINK1 expr mod: -1%

What do the screens show for `CCn1c(C(=O)Nc2c(C)cccc2C)cc2sc(Cl)cc21`?
Epigenetic reg: 0%; ClpP mod: -2%; PINK1 expr mod: 2%

Results for Cc1cc(OCCOc2cccc3cccnc23)cc(C)c1Cl ?
Epigenetic reg: 0%; Gal4-VP16 FLuc: -29%; RORgamma inh: 20µM*; Sfp PPTase inh: inconclusive; ClpP mod: 18%; PINK1 expr mod: 9%

What do the screens show for `O=C(CSc1n[nH]c(-c2ccccc2)n1)NCCCc1ccccc1`?
Epigenetic reg: -4%; ClpP mod: 0%; PINK1 expr mod: 1%

What do the screens show for `CC(C)Cn1c(=O)c(-[n+]2ccccc2)c([O-])c2ccccc21`?
Epigenetic reg: 3%; Gal4-VP16 FLuc: -14%; RORgamma inh: 13%; Sfp PPTase inh: -12%; PINK1 expr mod: 0%

What do the screens show for `Cc1ccccc1OCC(=O)Nc1cc(C)c(O)c(-c2nc3ccccc3o2)c1`?
ClpP mod: 2%; PINK1 expr mod: 2%

What do the screens show for `CCCCC(Sc1ccc2nnc(-c3ccccn3)n2n1)C(=O)O` (stereo unspecified)?
ClpP mod: -6%; PINK1 expr mod: 0%

What do the screens show for `CC(=O)Nc1ccc(C(=O)N2CCCC(n3cc(C(=O)NCC(C)C)nn3)C2)cc1` (stereo unspecified)?
PINK1 expr mod: 1%

How did CCCCCCCCCCCCCCCC[N+](C)(C)CCN(Cc1ccc(OC)cc1)c1ncccn1 do in these assays?
Epigenetic reg: 1%[16.9 µM]; Gal4-VP16 FLuc: inconclusive; RORgamma inh: 0%[2.98 µM]; Sfp PPTase inh: 14µM*; ClpP mod: -9%; PINK1 expr mod: 0%

What do the screens show for `O=C1NC(=Nc2ccccc2)S/C1=C\c1cccs1`?
Epigenetic reg: 7%; Gal4-VP16 FLuc: -6%; RORgamma inh: -10%; Sfp PPTase inh: 0%; ClpP mod: 0%; PINK1 expr mod: 7%

Results for O=C(NNC(=O)c1csc(-c2cccnc2)n1)c1ccccc1 ?
Epigenetic reg: -3%; Gal4-VP16 FLuc: -1%; RORgamma inh: -14%; Sfp PPTase inh: 89µM*; ClpP mod: -18%; PINK1 expr mod: -2%

Results for Cc1ccc(-n2ncc(C(=O)NCCN3CCCC3)c2C2CCN(C(=O)OC(C)(C)C)CC2)cc1C ?
Epigenetic reg: 0%; ClpP mod: 1%; PINK1 expr mod: 1%

What do the screens show for `CC1=C(C(=O)Nc2ccccc2)C(c2ccccc2Cl)n2ncc(C(=O)Nc3cccc(C)c3)c2N1` (stereo unspecified)?
Epigenetic reg: 0%; ClpP mod: inconclusive; PINK1 expr mod: inconclusive

Results for COc1cc(C(=O)N2CCN(Cc3ccccc3C(F)(F)F)CC2)cc(OC)c1OC ?
Epigenetic reg: -2%; Gal4-VP16 FLuc: 2%; RORgamma inh: inconclusive; Sfp PPTase inh: inconclusive; ClpP mod: 1%; PINK1 expr mod: 1%

Results for Cc1c(Cl)cccc1NC(=S)NCCc1ccc(C(F)(F)F)cc1 ?
Epigenetic reg: 0%; Gal4-VP16 FLuc: inconclusive; RORgamma inh: 2.5µM*; Sfp PPTase inh: -8%; PINK1 expr mod: inconclusive

Results for Cc1cc2n(n1)CCC(=O)N2Cc1ccc(C(=O)Nc2ccc(Br)c(C)c2)cc1 ?
Epigenetic reg: -1%; ClpP mod: -2%; PINK1 expr mod: 10%
